A3G deaminase: inhibitors of human APOBEC3G DNA deaminase; Q9HC16; recombinant A3G, ssDNA deamination FAM/TAMRA fluorescence; inhibition, % at 20 µM; hit rate 0.28% among 330,000; AID 493012;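 active means inhibition of at least 40% at 20 µM, with no more than 30% in the related APOBEC3A deaminase screen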;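 further: plate controls were DMSO wells with A3G for no effect and wells lacking A3G enzyme for full effect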
Target sequence (Q9HC16 whole entry, looked up): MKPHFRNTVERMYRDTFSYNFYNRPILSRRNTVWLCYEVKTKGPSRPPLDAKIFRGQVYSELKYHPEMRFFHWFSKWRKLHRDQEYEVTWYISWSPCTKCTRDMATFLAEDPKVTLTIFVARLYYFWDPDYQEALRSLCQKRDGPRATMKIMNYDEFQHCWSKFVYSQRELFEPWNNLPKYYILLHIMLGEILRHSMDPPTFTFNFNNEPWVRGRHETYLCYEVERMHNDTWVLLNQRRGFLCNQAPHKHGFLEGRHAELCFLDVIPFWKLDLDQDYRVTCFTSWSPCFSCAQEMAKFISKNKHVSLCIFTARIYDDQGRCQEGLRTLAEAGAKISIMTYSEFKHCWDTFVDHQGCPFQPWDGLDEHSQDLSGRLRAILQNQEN
NPR1 activator: GC-A (human) enzyme activation. P16066. HEK293 GC-A cells, cGMP TR-FRET, EC30 ANP; 0% at EC30 ANP, 100% saturating ANP. activation, % at 10 µM. hit rate 0.14% among 370,000. AID 1671463; in the data active means activation above about 40%
PfG6PD inh: PfG6PD (Plasmodium falciparum) enzyme inhibition; inhibition, % at 20 µM; AID 504690; PfGluPho enzyme, NADPH resazurin-diaphorase fluorescence; hit rate 0.78% among 350,000;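 active means inhibition reaching at least a set limit at 20 µM in the primary screen, cut at about 59% in these data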;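 further: 0% = DMSO wells with substrate and 100% = DMSO wells lacking glucose-6-phosphate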
Neddylation inh: blocks human cullin neddylation; TR-FRET cullin neddylation, biochemical; inhibition, % at 25 µM; AID 651699; hit rate 0.58% among 360,000; P61081+Q13564; in the data active means inhibition above about 36%
GC-B act: GC-B (human) receptor activation; P20594; HEK293-GC-B cells, CNP EC30, cGMP TR-FRET; 0% at EC30 CNP, 100% saturating CNP; activation, % at 10 µM; hit rate 0.11% among 370,000; AID 1920062;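 active means activation at 10 µM reaching about 35% in either raw or pattern-adjusted values, limit read from the data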
APOBEC3A inh: blocks human APOBEC3A ssDNA deamination | P31941 | recombinant A3A, FAM/TAMRA ssDNA deamination fluorescence | inhibition, % at 20 µM | hit rate 0.41% among 330,000;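 active means at least 40% inhibition at 20 µM here, with at most 30% in a related deaminase screen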;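 further: plate controls were A3A with DMSO for no effect and wells lacking A3A enzyme for full effect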
Target sequence (P31941 whole entry, looked up): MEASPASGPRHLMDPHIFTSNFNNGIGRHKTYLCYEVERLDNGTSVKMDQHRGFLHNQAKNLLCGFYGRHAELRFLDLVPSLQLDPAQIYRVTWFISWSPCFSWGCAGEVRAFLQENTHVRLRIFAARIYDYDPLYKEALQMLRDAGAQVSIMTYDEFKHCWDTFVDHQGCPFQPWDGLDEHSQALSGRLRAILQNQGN
PfGluPho conf: PfG6PD inhibition, single-dose confirmed; shares compounds with PfG6PD inh; recombinant PfGluPho, NADPH-diaphorase-resazurin fluorescence; inhibition, % at 20 µM; hit rate 34% among 2,400; AID 504753;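 active means inhibition of at least 50% at 20 µM in any single replicate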;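 further: 0% = DMSO with substrate and 100% = DMSO lacking glucose-6-phosphate substrate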
Diaphorase 10uM: counter-screen for P. falciparum G6PD inhibitors: diaphorase inhibitors, oxidizers; shares compounds with PfG6PD inh; diaphorase-coupled resazurin reduction, fluorescence, NADPH 10 uM; inhibition, % at 20 µM; hit rate 39% among 820; AID 504862;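 active means average inhibition reaching 50% or more with the compound at 20 µM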;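 further: resorufin red fluorescence formed as diaphorase reduces resazurin using NADPH; 0% = DMSO with enzyme and 100% = DMSO without enzyme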
Diaph ctr 30uM: inhibits diaphorase or oxidizes, flagging false PfG6PD hits. shares compounds with PfG6PD inh. Diaphorase/resazurin coupled assay, resorufin fluorescence, 30 uM NADPH. inhibition, % at 20 µM. hit rate 29% among 820. AID 504863;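 active means inhibition averaging 50% or more, tested at 20 µM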;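 further: 0% = DMSO with enzyme and 100% = DMSO wells lacking diaphorase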
* marks the source's active call; other numbers are inactive results; . = no result given; ! = repeats disagree. Rows were chosen to be rich in hits. Some 2% of all compounds tested hit in one or more screens of this group.

SMILES | A3G deaminase | NPR1 activator | PfG6PD inh | Neddylation inh | GC-B act | APOBEC3A inh | PfGluPho conf | others
Cn1c(=O)c2[nH]c(-c3ccccc3Cl)c(O)c2n(C)c1=O | -8 | -5 | 52 | 11 | -5 | -2 | .
O=C(Nc1nnc(S(=O)(=O)N2CCOCC2)s1)c1ccc(F)cc1 | -2 | 3 | 86* | 0 | -2 | -3 | 56* | Diaphorase 10uM=30;Diaph ctr 30uM=45
C[C@H](CO)N1C[C@H](C)[C@@H](CN(C)C(=O)Nc2ccc3c(c2)OCO3)OCc2cn(nn2)CCCC1=O | . | -3 | . | . | 3 | . | .
Nc1ccc(C#Cc2ccc3oc4ccccc4c(=O)c3c2)cc1 | -8 | -1 | 14 | -94 | 1 | -3 | .
CCc1n[nH]c(=S)n1/N=C/c1cc(Br)c(O)c(OC)c1 | 34 | -1 | 43 | -4 | 3 | 4 | .
COC(=O)[C@]12CCCCC=C1N(Cc1ccc(OC)cc1)C(=O)[C@@H]2CC(=O)N1CCCC1 | . | 2 | . | . | 5 | . | .
CCN(c1ccccc1)S(=O)(=O)c1ccc(N2CCN(c3ccc(O)cc3)CC2)nc1 | 22 | -2 | 76* | 4 | -4 | -1 | 16
COc1ccc2c(c1)C1(C)CC(C)(C)N2C(=O)N1c1ccccc1 (stereo unspecified) | -4 | -2 | 73* | 12 | 1 | -2 | 47
O=C(N[C@@H](Cc1cccnc1)C(=O)N1CCC[C@H]1C(=O)NCCc1ccccc1Cl)c1ccccc1 | . | 0 | . | . | -3 | . | .
COc1ccc(C(=O)c2ccc3oc(-c4ccc(OC)cc4)c(C#CCCO)c3c2)cc1 | 1 | -2 | 2 | 17 | 3 | 1 | .
COc1cc(Sc2ccc(C)cc2)c(OC)cc1N | 1 | 4 | 60* | 7 | -4 | -2 | 56* | Diaphorase 10uM=17;Diaph ctr 30uM=17
CCCCCCC(=O)N(O)C1CC(=O)N(c2ccc(C)cc2)C1=O (stereo unspecified) | 39 | 23 | 4 | -7 | 8 | 0 | .
NC(=O)c1c(N)[nH]c(C(=O)c2ccccc2)c1-c1ccccc1 | . | -1 | . | . | 0 | . | .
CCc1ccc(-n2ncc(Cl)c(Oc3ccc(OC)cc3)c2=O)cc1 | . | 13 | . | . | 3 | . | .
CCn1c(SCC(=O)Nc2cccc3ccccc23)nnc1-c1cccs1 | . | 1 | . | . | -2 | . | .
O=C1C(Cl)=C(Nc2ccccc2)C(=O)c2ccccc21 | . | 6 | -17 | 0 | -2 | . | .
Cc1cc(C)nc(NNS(=O)(=O)c2ccc(F)c(Cl)c2)n1 | -2 | -2 | 33 | -3 | -3 | 0 | .
O=c1c2ccccc2ncn1Cc1ccc2c(c1)OCO2 | -3 | 4 | -13 | 4 | 6 | 8 | .
Cc1ccc(-c2csc(NC(=O)c3ccccc3F)c2C(=O)O)cc1 | -4 | 2 | 73* | 28 | -1 | 5 | 51* | Diaphorase 10uM=36;Diaph ctr 30uM=40
C#CCCc1cscc1/C=[N+](\[O-])c1ccc(C(=O)OCC)cc1 | -7 | 2 | 116* | 4 | -2 | -2 | 103* | Diaphorase 10uM=43;Diaph ctr 30uM=15
O=C1C(=C(c2ccccc2)N2CCOCC2)Cc2ccccc21 | . | -8 | 66* | 7 | -1 | . | 22
O=C1C(O)=CC(=C(c2ccccc2)c2ccccc2)c2ccccc21 | . | -10 | 117* | -16 | 4 | . | -25
COc1ccc2c(c1)[C@@]1(NCCc3c1[nH]c1ccc(OC)cc31)C(=O)N2 | . | 1 | . | . | 2 | . | .
Cc1ccc(S(=O)(=O)SC/C=C/CSS(=O)(=O)c2ccc(C)cc2)cc1 | . | 7 | 116* | -2 | 13 | . | 66* | Diaphorase 10uM=-21;Diaph ctr 30uM=-5
O=C(NCCc1ccccn1)c1ccc2c(c1)ncn2C1CCCCC1 | . | 3 | . | . | -4 | . | .
SMILES | A3G deaminase | NPR1 activator | PfG6PD inh | Neddylation inh | GC-B act | APOBEC3A inh | PfGluPho conf | others
S=c1[nH]nc(COc2ccccc2)n1-c1ccc(Cl)cc1 | . | -1 | 8 | 7 | 1 | . | .
CC(C)=CCOc1c2ccoc2c(OCC=C(C)C)c2oc(=O)ccc12 | 0 | -1 | 128* | 16 | -7 | 3 | 71* | Diaphorase 10uM=63*;Diaph ctr 30uM=59*
O=C(Nc1ccccc1)c1nnsc1S(=O)c1ccc(Cl)cc1 (stereo unspecified) | 9 | 39 | 64* | 8 | 9 | 2 | 18
COc1cc(CNc2ccc3[nH]c(=O)[nH]c3c2)cc(Cl)c1OCC(=O)NC(C)(C)C | -3 | -8 | 83* | . | -6 | 0 | 38
COC(=O)c1c(NC(=O)c2ccccc2C(=O)O)sc2c1CCCC2 | . | 2 | -31 | 16 | 5 | . | .
CSC1=NS(=O)(=O)c2c(C)nn(C)c2S1 | 39 | 15 | 63* | 2 | 3 | 2 | 2
COC(=O)C1=C(C)N(Cc2ccc(C(F)(F)F)cc2)C(=NCc2ccc(C(F)(F)F)cc2)NC1c1ccccc1C(F)(F)F (stereo unspecified) | . | 1 | . | . | -4 | . | .
O=C1c2[nH]nc(-c3ccccc3)c2C(c2cccc(C(F)(F)F)c2)N1c1ccccc1 (stereo unspecified) | . | -20 | . | . | -15 | . | .
CC(C)C[C@H](NC(=O)c1cccs1)C(=O)N1CCC[C@H]1C(=O)NCc1ccccc1 | . | -12 | . | . | -6 | . | .
CCc1cc2c(nc1CC)CCCN2S(=O)(=O)c1ccccc1 | . | -4 | . | . | -6 | . | .
O=S(=O)(Nc1ccccc1N1CCCCC1)c1ccc(F)cc1 | -5 | 0 | 69* | 13 | 2 | -1 | 7
CC(NC(=O)c1ccco1)c1nc(-c2ccc(C(C)(C)C)cc2)no1 (stereo unspecified) | -8 | -3 | 66* | 2 | 0 | -2 | 4
Cc1ccc(C(=O)Nc2nnc(S(=O)(=O)N3CCC(C)CC3)s2)cc1 | 6 | 1 | 84* | -42 | 2 | 1 | 50* | Diaphorase 10uM=33;Diaph ctr 30uM=38
Cc1cc(N)c2cc(NC(=O)/C=C/c3ccccc3Cl)ccc2n1 | -13 | . | 60* | 42* | . | 7 | 1
NNC(=O)CN1C(c2ccccc2Br)=Nc2ccc(Br)cc2C1c1ccccc1 (stereo unspecified) | -3 | -42 | 88* | -18 | -20 | -1 | 60* | Diaphorase 10uM=54*;Diaph ctr 30uM=34
O=S(=O)(c1cccs1)N1CN(Cc2cccs2)c2nc3ccccc3nc21 | -5 | 0 | 69* | 41* | 0 | -4 | 35
O=C(c1ccccc1)N1CCC2CCN(S(=O)(=O)c3ccccc3)CC21 (stereo unspecified) | . | 2 | . | . | 6 | . | .
O=C(CSc1nnc2c(n1)[nH]c1ccccc12)Nc1ccc2c(c1)OCO2 | 3 | 8 | 64* | -17 | 3 | 3 | 0
